Measurements: PubChem BioAssay AID1347076 (National Center for Advancing Translational Sciences (NCATS), 2019)
Among all 400,000 compounds or so, about 13,000 (3.2%) were called active. Entries that show only a call come without a potency. About 18% were inconclusive and are not listed. Calls follow the shape of the dose curve; as a rule, active = well fitted cell-killing curve with a large enough effect; inconclusive = small, poorly fitted or top-dose-only effect, or effect the other way; inactive = flat fitted curve, though single readings scatter. The sample as a whole holds a higher share of actives than the screen did.

Test: qHTS assay for MDR1-selective chemotherapeutics: Primary screen using the drug-selected MDR subline cells KB-V1; also: nearly all actives have a fitted effect of over 60% in size
Settings: KB-V1 MDR cells viability, CellTiter-Glo, 72 h; series mostly up to 46.1 µM
How it was run: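 In this primary screen, KB-V1 cells overexpressing P-gp are incubated with library compounds (lowest to highest concentration) for 72 h at 37 degrees C before a luminescent ATP viability read.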
Potency is read from the fitted curve at half-maximal effect.

SMILES	Potency
CCOC(=O)c1c(C)[nH]c(C)c1S(=O)(=O)N1CCC(C(=O)Nc2ccc(C)c(Cl)c2)CC1	inactive
CCOC(=O)c1ccc(NC(=O)c2c(NCc3cccc(OC)c3)sc3c2CCC3)cc1	inactive
C[C@@H]1NC(=O)[C@@]2(C)[C@@H](c3ccccc3)[C@H]3COc4ccccc4[C@@H]3N2C1=O	inactive
Cc1ccc(NC(=O)Cn2cccc2C2=NC(c3ccccc3)CO2)c(C)c1 (configuration not stated)	16.4 µM (active)
O=C(OCc1cn([C@H]2C[C@H](c3ccccc3)N(C(=O)c3cccs3)C[C@@H]2O)nn1)c1ccccc1	inactive
CCCC1=Nc2cc(C(=O)NCc3ccco3)ccc2Sc2ccccc21	4.11 µM (active)
Nc1nc(NCCCN2CCOCC2)nc(Nc2ccccc2)c1[N+](=O)[O-]	23.1 µM (active)
O=C(Nc1cc(S(=O)(=O)Nc2ccc(Cl)cc2)ccc1O)c1ccc(F)cc1F	23.1 µM (active)
CC(C)C[C@H]1CNC(=S)N1C[C@H]1CCCN1C[C@H](Cc1ccc(O)cc1)N1C[C@H](Cc2ccc(O)cc2)N(CC2CCCCC2)C1=S	inactive
CCCCCCN1C[C@H](O)[C@@H](n2cc(C3CC3)nn2)C[C@@H]1c1ccc(Cl)cc1	inactive
CC(C)CC1C(=O)N(Cc2cn(Cc3ccco3)nn2)CCS(=O)(=O)N1Cc1ccc(-c2ccc(Cl)c(Cl)c2)cc1 (configuration not stated)	inactive
COc1ccc(C(=O)Nc2cccc(NC(=O)c3ccc(OC)cc3OC)n2)c(OC)c1	inactive
CCCn1c(NCc2ccc(N(CC)CC)cc2)nc2ccccc21	inactive
CCC1=NN(C(=O)Cc2ccc([N+](=O)[O-])cc2)C(O)(c2ccc(Br)cc2)C1 (configuration not stated)	13 µM (active)
CC(C)(C)C(=O)Nc1ccc(-c2cn3cccnc3n2)cc1	inactive
C/C(=C\c1ccccc1)C1NC(=O)c2c(sc3c2CCCC3)N1 (configuration not stated)	inactive
CC(C)n1ncc2c(C(=O)Nc3ccc(CC#N)cc3)cc(C3CC3)nc21	inactive
CC(Sc1oc(-c2ccco2)nc1S(=O)(=O)c1ccc(Br)cc1)c1ccccc1 (configuration not stated)	inactive
CCn1c(CNC(=O)c2ccc(OC)c(OC)c2)nnc1SCC(=O)Nc1ccccc1	inactive
N=c1c2c3c(sc2nc2n1CCCCC2)CCCC3	inactive
O=C(CSc1ccccc1)Nc1cccc(S(=O)(=O)N2CCOCC2)c1	inactive
CCOC(=O)N1CCN(C(=O)CN(c2ccc(C)c(C)c2)S(=O)(=O)c2ccccc2)CC1	1.16 µM (active)
CC1CCN(C(=O)c2cccc(S(=O)(=O)N3CCCc4ccccc43)c2)CC1	inactive
COc1ccc(C(C#N)=C2C=CC(=NO)c3ccccc32)cc1	1.3 µM (active)
COc1cc(Cn2c3ccc(NC(=O)CC(C)c4ccccc4)cc3c(=O)n2C)ccc1F (configuration not stated)	inactive

SMILES	Potency
O=C(NC1CCCC1)C(c1ccccn1)N(C(=O)c1csnn1)C1CCCC1 (configuration not stated)	20.6 µM (active)
CCNC(=O)C1(C)CCCN1C(=O)c1ccc(N(C)C)cc1 (configuration not stated)	inactive
O=C(Nc1cccc(-c2nc3ccccc3o2)c1)c1cccc(Br)c1	inactive
C[C@H]1CN([C@@H](C)CO)C(=O)CCCn2nncc2CO[C@@H]1CN(C)Cc1ccc(Oc2ccccc2)cc1	inactive
CCC(CC)C(=O)N1CCc2cc(OC)c(OC)cc2C1COc1ccc(F)cc1 (configuration not stated)	inactive
Cc1ccc2c(c1)c1c(c(=O)n(-c3ccccc3)c(=O)n1CC(=O)c1ccc(Cl)cc1)n2C	inactive
Cc1cccc(N2CCN(Cc3c(C)n(C)n(-c4ccccc4)c3=O)CC2)c1C	18.4 µM (active)
CNCC(O)CN1CCN(c2ccccc2OC)CC1 (configuration not stated)	inactive
CCOC(=O)c1cccc(NC(=O)C(Cc2ccccc2)NS(=O)(=O)c2cccc3nsnc23)c1 (configuration not stated)	inactive
OC[C@@H]1O[C@H](n2cnc3c(SCc4ccccc4)ncnc32)[C@H](O)[C@H]1O	inactive
CCOC(=O)c1c(C)[nH]c(C)c1S(=O)(=O)N1CCCC(C(=O)NCc2ccccc2Cl)C1 (configuration not stated)	inactive
CN(C)CCCN(C(=O)c1ccc(S(=O)(=O)N2CCCCCC2)cc1)c1nc2cc3c(cc2s1)OCCO3	inactive
COc1ccc(N2CCN(C(=O)c3ccc4c(Cl)c5c(nc4c3)CCCC5)CC2)cc1	inactive
CCOC(=O)c1cnn2c(SC)ncnc12	inactive
CCSc1nnc(-c2cc3c(s2)-c2ccccc2CC3)o1	inactive
CC(C)CNC(=O)C(=O)NCC(c1ccc2c(c1)OCO2)N1CCOCC1 (configuration not stated)	inactive
CC1(C(=O)NCc2ccc3c(c2)OCO3)CCN1C(=O)Cc1cccs1 (configuration not stated)	inactive
CC(C)c1ccc(NC(=O)c2ccc(Cn3nc(N4CCN(c5ccccc5)CC4)ccc3=O)o2)cc1	inactive
CCS(=O)(=O)c1ccc(O)c(NC(=O)COc2ccc(Cl)cc2)c1	inactive
O=C(CC[C@H]1O[C@@H](n2ccc(=O)[nH]c2=O)[C@H](O)[C@@H]1O)N[C@H](Cc1ccccc1)C(=O)NCCCN1CCCC1=O	inactive
CCOc1ccc(NC(=O)c2ccccc2NS(C)(=O)=O)cc1	inactive
COc1ccc2cc(C(=O)NCC3CCCO3)[nH]c2c1 (configuration not stated)	inactive
CCN1CCN(C(=O)c2ccc(CN(c3ccc(C)c(C)c3)S(C)(=O)=O)cc2)CC1	inactive
O=C(COc1ccccc1Cl)N1N=C(c2cccs2)CC1c1ccco1 (configuration not stated)	inactive
O=C(C(=O)N1CCC(c2ccccc2)CC1)c1ccccc1	inactive

SMILES	Potency
C[C@H](NC(=O)CC[C@H]1O[C@@H](n2ccc(=O)[nH]c2=O)[C@H](O)[C@@H]1O)c1cccc2ccccc12	inactive
Cc1nc2c(OCC(=O)C(C)(C)C)cccn2c1N(C)Cc1cccs1	inactive
COc1ccc(OC)c(C(=O)NC2CCCc3c2cnn3-c2cc(C)cc(C)c2)c1 (configuration not stated)	inactive
NC(N)=Nc1nc(-c2ccccc2)c2cc(Cl)ccc2n1	inactive
Cc1c(C(=O)N(C)C)sc2c1c(=O)n(-c1ccc(F)cc1)c(=O)n2CC(=O)N(C)c1ccccc1	inactive
CCOC(=O)C1CCN(C(=O)Nc2ccc(C)c(Cl)c2)CC1	inactive
Cc1ccc(OCC(=O)NC(C)c2ccccc2)c([N+](=O)[O-])n1 (configuration not stated)	inactive
COc1cc(C(=O)OC(C)C(=O)NCC2CCCCC2)cc(NC(=O)c2ccco2)c1OC (configuration not stated)	20.6 µM (active)
C/C(=N\Nc1ncc(Cl)cc1Cl)c1ccc(S(=O)(=O)NCc2ccco2)cc1	2.06 µM (active)
Cc1ccc(C(C)C)cc1OCC(=O)Nc1ccccc1N1CCCC1	inactive
FC(F)(F)Oc1ccccc1C(c1nnnn1C1CCCCC1)N1CCN(C/C=C/c2ccccc2)CC1 (configuration not stated)	inactive
COc1cc(C(=O)N2CCOC23CCN(Cc2ccccc2)CC3)cc(OC)c1OC	inactive
COc1ccc2c(C)c(CCC(=O)NCc3ccc(OC)c(OC)c3)c(=O)oc2c1	inactive
CC(C)c1ccc(S(=O)(=O)NC2CCCC2)cc1	inactive
CCN(CCCNC(=O)c1cc(Nc2ccc(OC)cc2)nc2ccccc12)c1cccc(C)c1	inactive
CC(=O)Nc1cncc(-c2ccccc2CO)n1	inactive
Cc1cc(C(=O)N2CCCC2(C)C(=O)O)c(C)o1 (configuration not stated)	inactive
COC(=O)c1c(NC(=O)COC(=O)[C@@H](NS(=O)(=O)c2ccccc2)C(C)C)sc2c1CCC2	14.6 µM (active)
CCOC(=O)c1cccc(NC(=O)CCc2c(C)nc3ncnn3c2C)c1	inactive
Cc1cccc(C(=O)OCC(=O)Nc2sc3c(c2C#N)CCC3)c1	inactive
O=C(CSc1nc2ccccc2c(=O)n1Cc1ccc(F)cc1)NCC1CCCO1 (configuration not stated)	inactive
CCOC(=O)c1c(-c2cccc(C)c2)csc1NC(=O)c1c(-c2ccccc2)noc1C	11.6 µM (active)
Cn1nc(C(F)(F)F)c(C(=O)Nc2cccc(C(F)(F)F)c2)c1SCc1ccc(Cl)cc1	18.4 µM (active)
c1coc(CNc2ncnc3ccccc23)c1	inactive
Cc1ccc(F)cc1NC(=O)N1CCCN(c2ccc(C(F)(F)F)cn2)CC1	20.6 µM (active)

SMILES	Potency
Cc1cc(=O)oc2cc(OCC3CC(c4ccccc4Cl)=NO3)ccc12 (configuration not stated)	1.16 µM (active)
COc1ccc(OCCNC(=O)c2cc(C3CC3)nc3c2cnn3C(C)C)cc1	8.2 µM (active)
CSc1ncnc2c1ncn2CCCNCC1CCCCC1	inactive
CCCC1=Nc2cc(C(=O)NCCN3CCCC3)ccc2Sc2ccccc21	inactive
O=C(OCc1ccccc1)N1CCC2CC1c1ccc(-c3ccc4c(c3)OCO4)cc12 (configuration not stated)	inactive
CC1(C(=O)NCc2ccc3c(c2)OCO3)CCN1C(=O)Cc1cccc2ccccc12 (configuration not stated)	inactive
COc1ccc(C)cc1N(CC(=O)N1CCC(C)CC1)S(=O)(=O)c1ccc(C)cc1	inactive
CC/C(C)=N/Nc1nc2sc3c(c2c(=O)[nH]1)CC(C)(C)OC3	inactive
Cc1cccc2c1-c1sc(C(=O)Nc3ccc(F)cc3F)cc1CO2	inactive
C[C@H]1CN([C@@H](C)CO)C(=O)CCCn2cc(nn2)CO[C@@H]1CN(C)S(=O)(=O)c1ccccc1C#N	inactive
CC1C(=O)N(Cc2cn(Cc3ccco3)nn2)CCS(=O)(=O)N1Cc1ccc(-c2cccc(CO)c2)cc1 (configuration not stated)	inactive
O=S1(=O)CC(N2CCN(Cc3ccccc3F)CC2)CN1Cc1cn(Cc2cccc(C(F)(F)F)c2)nn1 (configuration not stated)	inactive
CC(=O)c1ccc(OCC(=O)N(C)C2CCS(=O)(=O)C2)cc1 (configuration not stated)	inactive
C[C@@H]1CN([C@H](C)CO)S(=O)(=O)c2ccc(C#C[C@@H](C)O)cc2O[C@@H]1CN(C)Cc1ccc(-c2ccccc2)cc1	inactive
CC1CC(C)CN(C(=O)CSc2nnc(CSc3ncccn3)n2C)C1 (configuration not stated)	inactive
Cc1nc2sc(C)c(C)n2c(=O)c1S(=O)(=O)NCCc1ccc(Cl)cc1	inactive
N#Cc1ccccc1-n1c(N)c(C(=O)N2CCCC2)sc1=S	16.4 µM (active)
CCOC(=O)c1[nH]c(C)c(C(=O)OCC(=O)N2c3ccccc3CC2C)c1C (configuration not stated)	2.06 µM (active)
Cc1cc(OCCCN2CCN(Cc3ccccc3)CC2)ccc1[N+](=O)[O-]	inactive
CC(C)Sc1oc(-c2cccs2)nc1S(=O)(=O)c1ccc(Cl)cc1	inactive
Cc1[nH]n(-c2ccccc2)c(=O)c1/C=N/NC(=O)c1ccoc1C	inactive
C=CCn1c(=O)c(C(=O)NCc2ccc3c(c2)OCO3)c(O)c2ccccc21	inactive
